According to the supplement of paper PMC10498489:
About 330 (14%) of roughly 2,300 compounds showed activity.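 How the source made its calls: active = median modified Z-score above 1.96; inactive = 1.96 or below.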 The list is a sample of the results.

system: HepG2 Srxn1-GFP reporter cells (+30 nM CDDO-Me); experiment: Srxn1-GFP intensity median modified Z-score relative to plate median; higher = stronger NRF2 / oxidative stress reporter activation, active = hit call of the paper; settings: 10 µM; exposure time: 24h
In short: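 HepG2 Srxn1-GFP BAC reporter cells (20,000 per well, 96-well plates) were co-exposed to an NRF2 activator at 30 nM and compound at 10 μM (≤0.1% DMSO) for 24 h in three replicate plates. After formaldehyde fixation and Hoechst staining, confocal images were analysed per cell for cytoplasmic GFP, excluding images with under 100 cells. The value is the median over replicates of the per-plate modified Z-score of GFP intensity. Scaling used 1.4826 × median absolute deviation.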

| Structure (SMILES) | Srxn1-GFP intensity median modified Z-score |
| --- | --- |
| NCCc1ccc(O)c(O)c1 [euspeclibcmpd2286] | 9.36 (active) |
| CCN(CC)CCOC(=O)C1(C2CCCCC2)CCCCC1 [euspeclibcmpd90] | 2.86 (active) |
| c1ccc2[nH]c(-c3cscn3)nc2c1 [euspeclibcmpd291] | -0.321 (inactive) |
| COc1ccc(C(=O)NCc2ccc(CN(C)C)cc2)cc1OC | 0.376 (inactive) |
| CC1C(=O)O[C@H]2CC34[C@H]5CC(C(C)(C)C)C36C(=O)C(O)O[C@H]6OC4(C(=O)O5)[C@@]12O (stereo partly drawn) [euspeclibcmpd2300] | -0.422 (inactive) |
| CCS(=O)(=O)CCn1c([N+](=O)[O-])cnc1C [euspeclibcmpd439] | 0.00367 (inactive) |
| COC(=O)C1=C(C)N=C(C)C(C(=O)OC(C)C)C1c1cccc2nonc12 (stereo not drawn) [euspeclibcmpd996] | -0.132 (inactive) |
| NC(Cc1ccc(O)c(O)c1)C(=O)O (stereo not drawn) [euspeclibcmpd949] | -1.39 (inactive) |
| COc1ccc(SCC(=O)c2ccc(O)cc2O)cc1 | 1.51 (inactive) |
| COc1cc([C@@H]2c3cc4c(cc3C(OC3O[C@@H]5COC(C)O[C@H]5[C@H](O)[C@H]3O)C3COC(=O)C32)OCO4)cc(OC)c1O (stereo partly drawn) [euspeclibcmpd356] | 2.43 (active) |
| CC1=C(CCC(=O)O)c2cc3nc(cc4[nH]c(cc5[nH]c(cc1n2)c(C)c5C(C)O)c(C)c4C(C)O)C(C)=C3CCC(=O)O (stereo not drawn) [euspeclibcmpd1687] | 8.82 (active) |
| Oc1ccc2ccccc2c1 [euspeclibcmpd1176] | 1.48 (inactive) |
| Oc1ccc2c(c1)OC[C@]1(O)C=c3cc(O)c(O)cc3=C21 [euspeclibcmpd1461] | -0.856 (inactive) |
| O=[N+]([O-])c1ccc(O)c2ncccc12 [euspeclibcmpd1218] | -0.363 (inactive) |
| CC(=O)C1CCC2C3=CC=C4CC(=O)CC[C@@]4(C)C3CC[C@]12C (stereo partly drawn) [euspeclibcmpd815] | 1.45 (inactive) |
| CC(=O)OC1CCC23CC1(C)CCC2C(C)(C)CC3OC(C)=O (stereo not drawn) [euspeclibcmpd1983] | 0.679 (inactive) |
| COC(=O)C[C@H]1C(C)(C)[C@@H](O)C2CC3=C4C=C(OC)O[C@@H](c5ccoc5)[C@]4(C)CCC3[C@@]1(C)C2=O (stereo partly drawn) [euspeclibcmpd1395] | 1.94 (inactive) |
| CCc1c2c(nc3ccc(OC(=O)N4CCC(N5CCCCC5)CC4)cc13)-c1cc3c(c(=O)n1C2)COC(=O)C3(O)CC (stereo not drawn) [euspeclibcmpd1960] | -0.421 (inactive) |
| Oc1cn2c(n1)Nc1ccc(Cl)c(Cl)c1C2 [euspeclibcmpd824] | -0.784 (inactive) |
| COc1c(CC(=O)c2cc3c(cc2O)OC(C)(C)C(O)C3)ccc2c1C=CC(C)(C)O2 (stereo not drawn) [euspeclibcmpd1608] | 7.77 (active) |
| CC(C)N1CCN(c2ccc(OC[C@H]3CO[C@](Cn4cncn4)(c4ccc(Cl)cc4Cl)O3)cc2)CC1 [euspeclibcmpd617] | 1.6 (inactive) |
| COc1ccc2c(c1)c(CC(=O)Nc1nccs1)c(C)n2C(=O)c1ccc(Cl)cc1 | 1.66 (inactive) |
| Cc1ccc2c(Br)cc(Br)c(OC(=O)c3ccccc3)c2n1 [euspeclibcmpd2181] | 2.44 (active) |

| Structure (SMILES) | Srxn1-GFP intensity median modified Z-score |
| --- | --- |
| COc1ccc(-c2coc3cc(O)ccc3c2=O)c(O)c1O [euspeclibcmpd1422] | -0.526 (inactive) |
| Oc1cc2c(cc1O)C1c3ccc(O)c(O)c3OCC1(O)C2 (stereo not drawn) [euspeclibcmpd1605] | -0.437 (inactive) |
| CCCCNC(=O)NS(=O)(=O)c1ccc(OC)cc1 | 1.61 (inactive) |
| CCN(C(=O)COC(=O)C1=NNC(=O)CC1)C1CCS(=O)(=O)C1 (stereo not drawn) | 1.01 (inactive) |
| O=C(Nc1cccc(Oc2cnccn2)c1)c1cc2cc(F)ccc2[nH]1 | 1.62 (inactive) |
| O=c1c(-c2ccc(O)cc2)coc2c(C3O[C@H](CO)[C@@H](O)[C@H](O)[C@H]3O)c(O)ccc12 (stereo partly drawn) [euspeclibcmpd1715] | -0.564 (inactive) |
| CCCCOC(=O)c1ccc(O)cc1 [euspeclibcmpd905] | 0.67 (inactive) |
| CON(C)C(=O)c1ccccc1Nc1cccc(C(F)(F)F)c1 | 1.46 (inactive) |
| Cc1[nH]c(C)c(Cl)c(=O)c1Cl [euspeclibcmpd744] | 6.67 (active) |
| CCC1CS/C(=N\c2ccc(Cl)c(Cl)c2)N1C(=O)CC1CC2CCC1C2 (stereo not drawn) | 1.31 (inactive) |
| NCCc1ccc(O)c(O)c1 [euspeclibcmpd2150] | -1.01 (inactive) |
| COc1cccc(-c2cc(=O)c3ccc(OC)cc3o2)c1 [euspeclibcmpd2098] | 1.56 (inactive) |
| CC(=O)C(N)C(O)O (stereo not drawn) [euspeclibcmpd1109] | -0.112 (inactive) |
| Cc1cccc(Nc2ccccc2C(=O)O)c1C [euspeclibcmpd373] | 2.69 (active) |
| COC(=O)C1=C(C)N=C(C)C(C(=O)OC)C1c1ccccc1[N+](=O)[O-] (stereo not drawn) [euspeclibcmpd208] | -0.363 (inactive) |
| CC(C)=c1nc(N(C)S(C)(=O)=O)nc(-c2ccc(F)cc2)c1=CC[C@@H](O)C[C@@H](O)CC(=O)O [euspeclibcmpd2132] | 0.158 (inactive) |
| COC(=O)C1OC(=O)C2OC23[C@@]1(C)CCC1[C@]2(C)C(C[C@@H](O)[C@]13C)C(C)(C)[C@H](OC(C)=O)C[C@@H]2OC(C)=O (stereo partly drawn) [euspeclibcmpd2102] | -0.135 (inactive) |
| Cc1cccc(Nc2ccccc2C(=O)O)c1C | 0.337 (inactive) |
| CC(=O)OCC(=O)[C@@]1(O)CC[C@H]2[C@@H]3CCC4=CC(=O)CC[C@]4(C)[C@H]3C(=O)C[C@]21C | 0.314 (inactive) |
| CN1CCC(=C2c3ccccc3C=Cc3ccccc32)CC1 [euspeclibcmpd890] | 7.54 (active) |
| CCOC(=O)c1c(NC(=O)COC(=O)C(C)NC(N)=O)sc(C(C)=O)c1C (stereo not drawn) | 1.26 (inactive) |
| CC[C@]12CCCN3CCc4c(n(c5ccccc45)[C@](O)(C(=O)OC)C1)[C@@H]32 [euspeclibcmpd1043] | 1.43 (inactive) |
| CC(CN(C)C)CN1c2ccccc2CCc2ccccc21 (stereo not drawn) [euspeclibcmpd531] | 0.095 (inactive) |

| Structure (SMILES) | Srxn1-GFP intensity median modified Z-score |
| --- | --- |
| COC(=O)c1cc(-c2ccccc2)nc2ccccc12 | 1.89 (inactive) |
| CCOC(=O)C(CCc1ccccc1)NC(C)C(=O)N1C(C(=O)O)CC2CCCCC21 (stereo not drawn) [euspeclibcmpd732] | 9.5 (active) |
| CCN1CCN(C(=O)NC(C(=O)NC2C(=O)N3C(C(=O)O)=C(CSc4nnnn4C)CSC23)c2ccc(O)cc2)C(=O)C1=O (stereo not drawn) [euspeclibcmpd431] | -0.443 (inactive) |
| CC1(C)CC[C@]2(C)CC[C@]3(C)C(=CCC4[C@@]5(C)CC[C@H](O)C(C)(C)C5CC[C@]43C)C2C1 (stereo partly drawn) [euspeclibcmpd1345] | 1.93 (inactive) |
| Cc1ccc(N2CC(C(=O)NCCCn3ccnc3)CC2=O)c(F)c1 (stereo not drawn) | 1.07 (inactive) |
| CN1C(CC(=O)c2ccccc2)CCCC1CC(O)c1ccccc1 (stereo not drawn) [euspeclibcmpd1050] | -0.349 (inactive) |
| O=C(C(=O)c1ccccc1)c1ccccc1 | 1.75 (inactive) |
| COc1ccc2c(c1)CCC1C2CC[C@@]2(C)C1CC[C@@H]2O (stereo partly drawn) [euspeclibcmpd2297] | 4.5 (active) |
| C[C@H](Cn1cnc2c(=N)nc[nH]c21)OCP(=O)(O)O [euspeclibcmpd1075] | -0.0246 (inactive) |
| CC(=O)OC1CC(OC(C)=O)C2(C)C(CC(OC(C)=O)C3(C)C2CCC2(C)C(c4ccoc4)OC(=O)C4OC423)C1(C)C (stereo not drawn) [euspeclibcmpd1940] | 0.483 (inactive) |
| Cc1ccc(Cl)c(Nc2ccccc2C(=O)O)c1Cl [euspeclibcmpd2058] | 0.0269 (inactive) |
| CC(C)=CC1C(CO)C1(C)C (stereo not drawn) [euspeclibcmpd1789] | 2.3 (active) |
| CC1=C(CC(=O)O)c2cc(F)ccc2C1=Cc1ccc([S+](C)[O-])cc1 (stereo not drawn) [euspeclibcmpd284] | -0.29 (inactive) |
| COc1ccc2c(c1OC)C(=O)O[C@H]2[C@H]1c2c(cc3c(c2OC)OCO3)CCN1C [euspeclibcmpd216] | 0.635 (inactive) |
| O=C(c1ccccc1Nc1cccc(C(F)(F)F)c1)N1CCC1 | 1.38 (inactive) |
| O=c1ccc2ccc(O)cc2o1 [euspeclibcmpd1541] | -0.459 (inactive) |
| CC(=O)C(N)C(O)O (stereo not drawn) [euspeclibcmpd2348] | -0.525 (inactive) |
| CC(=O)Nc1ccc(S(=O)(=O)Nc2ccc(C)cc2)cc1 | 0.323 (inactive) |
| CC(=O)Oc1cccc2c1C(=O)c1c(OC(C)=O)cc(C(=O)O)cc1C2=O [euspeclibcmpd1072] | 4.68 (active) |
| C#C[C@]1(O)CCC2C3CCc4cc(OC)ccc4C3CC[C@@]21C (stereo partly drawn) [euspeclibcmpd184] | 0.203 (inactive) |
| Oc1c(I)cc(I)c2cccnc12 [euspeclibcmpd2015] | 1.62 (inactive) |
| CC(=O)Nc1cccc(O)c1 [euspeclibcmpd1259] | -0.0594 (inactive) |
